# Assay results taken from the supplement of paper PMC6555819.
# Assays:
# Test in all cases: PBM binding z-score (relative to random genomic background probes); higher = stronger binding; sequences stand for … in GC…GCGATTGACAGCGTAGAATGAAGG
# [1] = tested on: RARb homodimer (NR concentration 270 nM)
# Procedure, shortened: (§1)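 Antibodies against each partner of ligand-free nuclear receptor dimers (one per run) detected binding on custom Agilent 4×180K protein-binding microarrays after 1 h incubation. The double-stranded probes had 34-nt variable regions carrying direct-repeat seeds, single-nucleotide variants, half-site ablations and random human genomic background sequences. Binding z-scores, from regression-normalized fluorescence, use the random background probes as reference.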
# [2] = tested on: RARg:RXRa (NR concentration 270 nM, RXRa partner concentration 90 nM)
# Procedure, shortened: as §1
# [3] = tested on: RARg homodimer (NR concentration 270 nM)
# Procedure, shortened: as §1
# [4] = tested on: RXRa DBDmut IVT, anti-RXR (DBD mutation: RXRa K156A/R161A, NR concentration 90 nM)
# Procedure, shortened: as §1
# [5] = tested on: RXRa homodimer (NR concentration 180 nM)
# Procedure, shortened: as §1
# [6] = tested on: THRa:RXRa (NR concentration 90 nM, RXRa partner concentration 90 nM)
# Procedure, shortened: as §1
# [7] = tested on: THRa homodimer (NR concentration 90 nM)
# Procedure, shortened: as §1
# [8] = tested on: VDR homodimer (NR concentration 270 nM)
# Procedure, shortened: as §1
Sequence,PBM binding z-score [1],PBM binding z-score [2],PBM binding z-score [3],PBM binding z-score [4],PBM binding z-score [5],PBM binding z-score [6],PBM binding z-score [7],PBM binding z-score [8]
TCTGGTAGATCAAAGGTTAAGAAAGCCGAAGCCT,1.4,1.89,0.73,0.747,3.05,1.33,-0.327,0.151
ATCTCTAGGTAAGACTCAGTTCAGTGACGAACGC,0.735,0.464,0.443,0.676,0.364,0.824,0.878,1.74
CGAACTCGGTCAGAACAGGACAGTGAAGGATGAT,1.03,1.4,1.81,0.172,0.348,1.78,-0.368,0.368
AGAACGAGGGCACGCTGAGATGATAGCAGAGTAG,1.2,1.91,2.21,1.8,1.41,1.48,-0.0737,0.452
GCTTGTAGATCCAGGTTAAGAAAGACTAAGCTAA,-0.153,-0.172,-0.0642,-0.00816,-0.0609,0.485,-0.162,-0.0555
ACAGACGGGTGATGAAGGTAACTCAGGCTATCAT,-0.00116,-0.0351,0.218,-0.512,0.0942,0.536,0.269,-0.203
CCGACTGGTGCAGAAAGGTTACCATACCATCCGG,1.73,1.16,0.812,-0.6,1.61,0.935,-0.35,-0.229
GCAGACAGGTGAAACGCAGGTAACACAGGGTGGC,0.0703,1.1,0.467,-0.772,0.886,1.26,-0.435,-0.401
TCATATAGGTAATACAGCTGAAAGTCGGCATCTA,-0.493,0.294,0.383,1.69,0.684,-0.0502,-0.127,-0.525
ATATGTAGGTTAAGGGTCATTCTGGTTGGTTCGC,3.64,4.65,3.2,2.17,6.03,3.23,1.75,4.43
AGGATGAGGTTAAGATCAGGGAAACAGAATACAT,1.48,2.1,1.71,0.731,2.55,2.66,1.15,1.08
ATCGAAAGGTCGATGTGAGTATAGAGAAAGGGAA,1.41,3.16,3.01,1.16,2.9,1.37,-0.864,0.177
AGAACGAGGGCACGCTGATTTGATAGCAGAGTAG,1.14,1.65,1.92,1.63,1.38,1.65,-0.138,0.667
TAGCCTAGGTCATTCAGGGGCCAGTAGAGAAAGC,3.21,6.31,4.35,1.84,2.97,3.63,0.688,1.53
CCGACTGGGGCCAAGGTTACCATACTCAGTACGA,1.87,0.875,1.17,0.424,1.12,1.88,1.07,0.551
ATCGAAAGGTCGTGAGGAGAGTATACAGAAAGGC,2.56,4.52,4.04,1.59,5.22,2.7,0.251,0.69
CCTACTGGGCCATTCAGAGGTAATTGATCATATG,-0.0878,0.0655,0.162,-0.042,-0.244,0.3,-0.433,-0.114
ACGATTAGTTGACTTAGGGCAACCGATACGACGC,0.941,0.65,0.654,0.0967,0.512,1.43,0.264,-0.201
GCAGACAGGTGAAACACAGGTAACTCAGGGTGGC,0.58,1.37,0.385,-0.322,0.982,1.28,-0.504,-0.7
CCTACAGGGTCAGCTAGGCCAGAGTAGGGACGGC,3.06,4.32,4.38,1.01,4.59,3.02,0.663,0.899
TCATATAGGTAAACAGGTGACAGTCCGTAAGTTA,0.765,0.72,0.419,1.37,1.12,0.614,0.354,0.168
TCTATTAGTTGATTAGGGCAACCTAAACAGCGGA,0.947,0.824,0.799,0.995,0.669,0.862,0.4,0.145
CCTACTGGGCCACCAAAGGTCATTGATTCAGTGA,4.49,4.61,4.52,0.43,5.36,3.67,0.763,2.66
AATACAGGGTTACTAGGCCAGAGTAGGTACGAAT,0.925,1.24,0.893,0.264,1.57,1.07,0.206,0.675
ACTGGCAGGCCAAGTTTGGGTCACTCAAACAAAG,2.35,2.51,1.97,-0.557,0.925,2.56,1.14,-0.0755
CGAACAAGGTCAAGGACAGTGAATCTCCGCACGC,4.07,6.08,6.35,3.61,6.26,4.03,2.93,2.3
CCTAATGGGCCAAAAAGGTCATTGATGCCGATAA,4.33,4.34,4.05,1.29,4.45,3.03,0.29,2.59
ACAGACAGGTGATGAAGTTAACTCAGGCTATCAT,0.22,-0.00666,0.328,-0.128,0.00488,1.38,-0.0538,0.197
